± gives the standard deviation.
How the values were obtained:
[1] = test system: MILI (PIWIL2) piRISC loaded with L1MC piRNA (26 nt); assay: pre-steady-state target cleavage rate (min^-1); guide: L1MC piRNA 5'p-UAACUAAAUACUAUGCAAGCUGUAGG; higher = faster piRNA-guided slicing of the target;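 further: 1 nM active piRISC with 0.1 nM target library at 33 °C single turnover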
In short: (§1)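 In HEPES–potassium acetate buffer at 33 °C, […] transcribed, DNA-blocked target RNA library was mixed with 1 nM active affinity-purified piRISC carrying one synthetic guide, with or without 500 nM GTSF1 partner protein, for 0–8 or 0–960 min. Uncleaved targets were sequenced and normalised to depth and to weakly complementary targets; three trials were pooled and k3 was capped at 0.0001 min^-1. The pre-steady-state cleavage rate followed from a burst-and-steady-state fit.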

[2] = test system: EfPiwi piRISC loaded with L1MC piRNA (26 nt); assay: pre-steady-state target cleavage rate (min^-1); auxiliary factor: 500 nM Ephydatia muelleri Gtsf1; guide: L1MC piRNA 5'p-UAACUAAAUACUAUGCAAGCUGUAGG; MIWI and MILI are mouse PIWI proteins and EfPiwi is from a freshwater sponge; tags in brackets are library labels; higher = faster piRNA-guided slicing of the target
In short: as §1

[3] = auxiliary factor: 500 nM mouse GTSF1
[4] = auxiliary factor: none (no GTSF1)

| Sequence | pre-steady-state target cleavage rate [1, 3] | pre-steady-state target cleavage rate [1, 4] | pre-steady-state target cleavage rate [2] |
| --- | --- | --- | --- |
| UCCUGCUACAGGCUUGCAUAGUAUUUAGUUA | 0.241 ± 0.014 | 0.0112 ± 0.0031 | 0.00977 ± 0.0027 |
| UCCUGGAUCAGCUGCAUAGUAUUUAGUUA | 0.25 ± 0.015 | 0.00821 ± 0.0027 | 0.0152 ± 0.0053 |
| UCCUGGUACAGCUUGCAUAGUAUAUAGUAA | 0.173 ± 0.034 |  | 0.00335 ± 0.0022 |
| UCCUCCUACAGCUUGCACUAGUAUUUAGUUA | 0.0877 ± 0.019 |  | 0.0137 ± 0.0056 |
| UCCUGCUACAGCUUGCAUAGGAUUUAGUUA | 0.00856 ± 0.0037 |  | 0.00356 ± 0.001 |
| UCCUGGAUCAGCUUGCAUAGUAUUAAGUUA | 0.262 ± 0.026 | 0.00729 ± 0.0019 | 0.0323 ± 0.0094 |
| UCCUGGAUCACCAUGCAUAGUAUUUAGUUA | 0.14 ± 0.019 | 0.00489 ± 0.0025 | 0.013 ± 0.0061 |
| UCCUGGAUGUGCUUCGCAUAGUAUUUAGUUA | 0.155 ± 0.023 | 0.00505 ± 0.0021 | 0.0132 ± 0.0048 |
| UCCUGGAUGAGCUUGCAUUGUAUUUAGAAA | 0.0178 ± 0.0069 |  | 0.00384 ± 0.0021 |
| UCCUGCUACAGCUUGCAUUGUAUUUACUUA | 0.12 ± 0.025 | 0.00348 ± 0.0023 | 0.00271 ± 0.0027 |
| UCCUCCAUGAGCUUGCAUAGUAUUUAGAAA | 0.0637 ± 0.016 |  | 0.00475 ± 0.0019 |
| UCCUCCUACAGCAAGCAUAGUAUUUAGAAA | 0.217 ± 0.035 |  | 0.00443 ± 0.0036 |
| UCCUGCUACAGCUUGCAUAGUAUAUAGAAA | 0.0314 ± 0.01 |  | 0.00298 ± 0.0025 |
| UCCUGGAUGAGCAUGCAUAGUAUUUAGAAA | 0.121 ± 0.025 |  | 0.00289 ± 0.0024 |
| UCCUGGAACAGCUUGCAUAGAAUUUAGAUA | 0.0527 ± 0.018 |  | 0.00187 ± 0.0015 |
| UCCUCCUACAGCUUGCUUAGUAUUUAGAUA | 0.15 ± 0.018 |  | 0.00689 ± 0.0038 |
| UCCUGGAUCAGCUUGCAUAGUAUUUAGUAUA | 0.233 ± 0.021 | 0.00809 ± 0.0032 | 0.0115 ± 0.0043 |
| UCCUCCUACAGCUUGCAUAGUAUUAUGAAA | 0.115 ± 0.029 |  | 0.00358 ± 0.0025 |
| UCCUGCUACAGCUUGCAUAGUUUAUAGUUA | 0.0528 ± 0.017 |  | 0.00312 ± 0.0027 |
| UCCUCCUACAGCUUGCAUAGUUUUUAGAAA | 0.0703 ± 0.019 |  | 0.00527 ± 0.0024 |
| UCCUCCUACAGCUUGCAAAGUAUUUAGAUA | 0.0875 ± 0.015 |  | 0.00419 ± 0.0024 |
| UCCUGCUACAGCUUGCAUAGUGAUUUAGUUA | 0.0204 ± 0.0094 | 0.00369 ± 0.0028 | 0.00289 ± 0.0028 |
| UCCUGGAUCAGCUUGCAUAGUAUUUAGUCA | 0.285 ± 0.019 | 0.0107 ± 0.0027 | 0.0102 ± 0.0044 |
| UCCUGGAUCAGCAUGCAUACUAUUUAGUUA | 0.0724 ± 0.0079 | 0.00491 ± 0.0019 | 0.00409 ± 0.0018 |
| UCCUGGAUGUCCUUGCAUAGUACUUAGUUA | 0.0548 ± 0.01 | 0.00401 ± 0.0028 | 0.00586 ± 0.0027 |
| UCCUGGAUCUCCUUGCAUAGUAUUUAGUUA | 0.226 ± 0.014 | 0.00588 ± 0.0018 | 0.0227 ± 0.0066 |
| UCCUGCUACACGUUGCAUAGUAUUUAGUAA | 0.215 ± 0.028 | 0.00567 ± 0.0021 | 0.00458 ± 0.0025 |

| Sequence | pre-steady-state target cleavage rate [1, 3] | pre-steady-state target cleavage rate [1, 4] | pre-steady-state target cleavage rate [2] |
| --- | --- | --- | --- |
| UCCUGCUACAGGUUGCAUAGUAUAUAGUUA | 0.305 ± 0.036 | 0.00597 ± 0.0027 | 0.005 ± 0.0032 |
| UCCUGGAUCAGCUUGCAUAGUAUUUAGUUG [g2:g22:cont:t1G] | 0.285 ± 0.018 | 0.00983 ± 0.0019 | 0.0209 ± 0.0054 |
| UCCUGGAAGAGCUUGCAUAGUAUUUUGUUA | 0.21 ± 0.037 | 0.00584 ± 0.0025 | 0.00497 ± 0.0026 |
| UCCUCCUACAGCUAGCAUAGUAUUUAGUUA | 0.27 ± 0.019 | 0.00812 ± 0.0022 | 0.0119 ± 0.0038 |
| UCCUGGAUCAGCUUGCUUAGUUUUUAGUUA | 0.0369 ± 0.011 |  | 0.00518 ± 0.0042 |
| UCCUGGAUGUGCUUGCAUAGUCUUUAGUUA | 0.0458 ± 0.011 | 0.00463 ± 0.0025 | 0.00922 ± 0.0036 |
| UCCUGGUACAGCUUGCUUAGUAUUUAGAAA | 0.0808 ± 0.021 |  | 0.00224 ± 0.002 |
| UCCUCCUACAGCUUGGAUAGUAUUUAGAAA | 0.0815 ± 0.017 |  | 0.00325 ± 0.0015 |
| UCCUCCUACAGCUUGCUUAGAAUUUAGUUA | 0.0487 ± 0.011 |  | 0.00419 ± 0.002 |
| UCCUCCUACAGCUUGCAUAGUAUGUUAGUUA | 0.126 ± 0.022 |  | 0.00459 ± 0.0021 |
| UCCUCCUACAGCUAGCAUAGAAUUUAGUUA | 0.0602 ± 0.011 |  | 0.00325 ± 0.0019 |
| UCCUGGUACAGCUUGCAUAGUAUUUUGAAA | 0.06 ± 0.022 |  | 0.00282 ± 0.0028 |
| UCCUGGAUGUGCUUGCAUAGUAUUCAGUUA | 0.0572 ± 0.015 |  | 0.00279 ± 0.0024 |
| UCCUCCUUGAGCUUGCAUAGUAUUUAGAAA | 0.145 ± 0.025 |  | 0.00549 ± 0.0018 |
| UCCUCCUACAGCUUGCAUAGUAUUUAGAAA | 0.18 ± 0.028 |  | 0.00581 ± 0.0024 |
| UCCUGGAUGUGCUUGCAUAGUAUUGAGUUA | 0.0612 ± 0.019 |  | 0.00273 ± 0.0022 |
| UCCUGGAUGAGCUUGCAUAGUAAUUAGAUA | 0.0197 ± 0.0088 |  | 0.00341 ± 0.0028 |
| UCCUCCUACAGCUUGCAUAGUAAAUAGUAA | 0.119 ± 0.025 |  | 0.00375 ± 0.0025 |
| UCCUGGUACAGCUUGCAUAGUAAUUACAAA | 0.021 ± 0.0095 |  | 0.00331 ± 0.0026 |
| UCCUGCUACAGCUUGCAUAGUAUUUUCUAA | 0.0874 ± 0.021 |  | 0.00646 ± 0.0026 |
| UCCUGGAACAGGUUGCAUAGUAUUUAGAAA | 0.163 ± 0.026 |  | 0.00261 ± 0.0017 |
| UCCUGCUACAGCUUGCAUAGAAUUUAGUUA | 0.0612 ± 0.014 |  | 0.00582 ± 0.0022 |
| UCCUGCUUCAGCUUGCAUAGAAUUUAGUUA | 0.0587 ± 0.011 |  | 0.00544 ± 0.0015 |
| UCCUGCUACUGCUUCCAUAGUAUUUAGUUA | 0.0453 ± 0.014 |  | 0.00205 ± 0.0016 |
| UCCUGGAACACGAUGCAUAGUAUUUACAAA | 0.0623 ± 0.018 |  | 0.00408 ± 0.0037 |
| UCCUGGAACAGCUAGCAUAGUAUUUAGAAA | 0.219 ± 0.034 |  | 0.00262 ± 0.0023 |

Reference: the supplement of paper PMC10338343
